p97 ATPase inh = inhibitors of human p97 ATPase, primary screen, biochemical | recombinant p97 ATPase, Kinase-Glo ATP luminescence, 3 h | Transitional endoplasmic reticulum ATPase (Homo sapiens), P55072 | 0.42% of 220,000 active | inhibition, % at 8 µM; in the data active means inhibition above about 15%
Redox H2O2 prof = compounds producing H2O2 with reducing agent – biochemical, NIH compound library profiling, artefact control for MLSCN library redox annotation, primary screen; 0.03% of 200,000 active; DTT-dependent redox cycling H2O2, phenol red/HRP absorbance; 100% = 100 µM peroxide control, 0% = buffer; activation, % at 10 µM;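 active means activation of at least 50% relative to the plate's high and low controls in the primary single-dose screen; inactive means activation below 50%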;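 further: compound incubated with DTT at 0.8 mM final as the reducing agent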
LYPLA2 inh = LYPLA2 inhibitors, primary screen, counter-screen for PME1 inhibitor project, biochemical, fluorescence polarization, FP-Rh probe ABPP; recombinant LYPLA2; inhibition, % at 5.9 µM; 0.38% of 320,000 active;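 active means inhibition above the screen-wide mean plus 3 SD, limit set per campaign, cut at about 26% in these data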
Target sequence (O95372 whole entry, looked up): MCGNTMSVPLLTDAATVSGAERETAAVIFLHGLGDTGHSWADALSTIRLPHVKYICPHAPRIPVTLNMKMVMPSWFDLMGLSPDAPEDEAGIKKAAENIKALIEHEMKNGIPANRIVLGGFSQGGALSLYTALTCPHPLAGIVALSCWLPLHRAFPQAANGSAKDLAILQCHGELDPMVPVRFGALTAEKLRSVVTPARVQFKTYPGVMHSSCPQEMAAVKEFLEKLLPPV
LYPLA1 inh = LYPLA1 inhibitors, primary screen, counter-screen for PME1 inhibitor project, biochemical, fluorescence polarization, FP-Rh probe ABPP; recombinant LYPLA1; inhibition, % at 5.9 µM; 0.16% of 320,000 active; AID 2174, 2009;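 active means inhibition above the mean of all tested compounds plus 3 SD, set per campaign, cut at about 14% in these data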;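 further: inhibitors block serine hydrolase probe labeling of LYPLA1 so polarization falls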
Target sequence (O75608 whole entry, looked up): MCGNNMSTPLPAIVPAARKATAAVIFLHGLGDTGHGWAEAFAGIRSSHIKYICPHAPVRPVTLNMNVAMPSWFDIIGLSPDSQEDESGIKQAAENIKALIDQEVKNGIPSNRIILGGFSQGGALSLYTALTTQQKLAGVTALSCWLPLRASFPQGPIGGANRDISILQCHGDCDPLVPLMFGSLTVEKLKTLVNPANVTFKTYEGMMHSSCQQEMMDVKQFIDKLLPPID
LYPLA2 confirm = LYPLA2 inhibitors, retest, confirmation, counter-screen for PME1 inhibitor project, biochemical, fluorescence polarization, FP-Rh probe ABPP; shares compounds with LYPLA2 inh; recombinant LYPLA2; inhibition, % at 5.9 µM; 72% of 1,100 active; AID 2232, 2010;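 active means mean inhibition across replicates above the hit cutoff set in the primary screen, cut at about 26% in these data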;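 further: blocked labeling of the enzyme by serine hydrolase FP-Rh probe lowers polarization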
LYPLA2 ABPP = LYPLA2 inhibitors in proteome, late-stage follow-up, gel-based competitive ABPP, fluorescence, assay provider; shares compounds with LYPLA2 inh; rhLYPLA2 in mouse brain proteome, gel ABPP FP-Rh; inhibition, % at 20 µM; 30% of 150 active; AID 652029, 2013;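 active means inhibition of LYPLA2 enzyme probe labeling above about 50%, limit read from the data; inactive means inhibition below that limit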;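 further: loss of FP-Rh probe labeling of the LYPLA2 gel band measured as band density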
A number is an active result; . = inactive; / = no result shown. In the library only some 0.74% were active in any assay of this set; here they are far more common.

SMILES	p97 ATPase inh	Redox H2O2 prof	LYPLA2 inh	LYPLA1 inh	LYPLA2 confirm	others
CCOC(=O)c1[nH]c(CN2CCN(c3ccc(OC)cc3)CC2)c(C(=O)OCC)c1C	/	/	27	.	.
CC(=O)c1ccc(N2CCN(C(=O)CCCn3c(=S)[nH]c4cc5c(cc4c3=O)OCO5)CC2)cc1	.	.	52	.	51	LYPLA2 ABPP=.
Cc1ccc([N+](=O)[O-])cc1NC(=O)CSc1nnc(C)n1CC1CCCO1 (centres undefined)	/	/	.	.	/
O=C(Oc1ccc(Cl)cc1)c1ccc(N2CCOCC2)c([N+](=O)[O-])c1	.	.	33	.	28
COc1cccc(CNC(=O)Cn2ccc3cc(S(=O)(=O)N4CCC(C)CC4)ccc32)c1	/	/	.	.	/
COc1ccccc1C1CC(c2ccc(Cl)cc2Cl)Nc2nc(N)nn21 (centres undefined)	.	.	43.5	.	33.7
O=C(CN1CCN(C(=O)c2ccco2)CC1)Nc1ccccc1-c1ccccc1	.	.	.	.	/
COc1cc(/C(C)=N/NC(=O)Cc2c(C)[nH][nH]c2=O)ccc1O	.	.	.	.	/
O=C(O)CCCN1C(=O)/C(=C\c2ccco2)SC1=S	.	.	/	/	/
COc1ccc(COc2ccc(C3C(S(=O)(=O)c4ccccc4)CON3C)cc2OC)cc1 (centres undefined)	.	.	.	.	/
CCN(C(=O)COC(=O)c1ccc(Br)o1)C1CCCCC1	.	.	.	.	/
COc1cc2[nH]c(=O)n(CCC(=O)N3CCc4ccccc4C3)c(=O)c2cc1OC	.	.	.	.	/
COc1ccc(NC(=O)CSc2nnc(C)c3ccccc23)cc1	/	/	32	.	.
O=C(Nc1ccc(N2CCN(C(=O)c3ccco3)CC2)cc1)c1ccccc1F	.	.	.	.	/
O=C(CSc1nnc(SCc2ccc(Cl)cc2)s1)N/N=C/c1c[nH]c2ccccc12	.	.	45.2	.	58.4
COc1ccc(C(=O)NC(=S)NCc2cccnc2)cc1[N+](=O)[O-]	.	.	35	.	.
COc1cc(/C=N/NC(=O)COc2ccc([N+](=O)[O-])cc2)ccc1OCC(=O)N1CCOCC1	/	/	.	.	/
CC(=O)c1ccc(N2CCN(C(=O)c3ccc(Cn4c(=S)[nH]c5ccc(N6CCOCC6)cc5c4=O)cc3)CC2)cc1	.	.	44	.	34
CC1CCCN(C(=O)c2ccc(OC3CCN(CCc4ccccc4)CC3)cc2)C1 (centres undefined)	/	/	41	.	33
Cc1sc2ncnc(OCC(=O)N3CCN(S(=O)(=O)c4ccc(Cl)cc4)CC3)c2c1C	.	.	.	.	/
Cc1cc(C)c2c(n1)SCC(=O)N2CC(=O)Nc1ccc(F)cc1	/	/	.	.	/
Cc1cc(/C=C2/NC(=O)NC2=O)c(C)n1-c1ccc(N2CCOCC2)cc1	.	.	.	.	/
CC(=O)c1cc(C#N)c(SCc2ccncc2)nc1C	.	.	.	.	/
CC(C)(C)c1ccc(Cn2nnc3c(=O)[nH]c(C4CCN(C(=O)Cc5cccs5)CC4)nc32)cc1	.	.	27	.	.
C/C(C=NNC(=O)Cn1nnc(N)n1)=C\c1ccc(C(C)C)cc1	/	/	/	/	/	LYPLA2 ABPP=69
SMILES	p97 ATPase inh	Redox H2O2 prof	LYPLA2 inh	LYPLA1 inh	LYPLA2 confirm	others
Cc1csc2c(SCC(=O)NNC(=O)C(Cl)Cl)ncnc12	.	/	.	.	/
COC(=O)c1c(NC(=O)CN2CCN(c3ncccn3)CC2)sc(C(N)=O)c1C	/	/	31	.	.
COc1ccc(C(=O)NC(=S)Nc2cccc3ncccc23)cc1[N+](=O)[O-]	/	/	48	.	51	LYPLA2 ABPP=.
Cc1ccccc1C(=O)Nc1ccc(N2CCN(C(=O)c3ccco3)CC2)cc1	/	/	.	.	/
O=C1C(SCCO)=C(SCCO)C(=O)c2ccccc21	/	/	30.9	.	54.9
Cc1ccc(OCC(=O)OCC(=O)c2ccccc2)cc1C	/	/	29.1	.	.
COC(=O)[C@@H]1C[C@@]2(O)[C@@H](O)[C@@H](O)[C@@H](O)C[C@H]2N1CC(c1ccccc1)c1ccccc1	/	/	.	.	/
O=C(O)c1cccc(-c2ccc(/C=N/Nc3ccc([N+](=O)[O-])cc3)o2)c1	.	/	31	.	27
O=C(O/N=C\c1ccc(N2CCOCC2)c([N+](=O)[O-])c1)c1ccccc1Cl	.	.	41	.	43
CN(CC(=O)NC(=O)NCc1ccccc1)CC(=O)Nc1ccc(Cl)c(Cl)c1	/	/	.	.	/
O=C(COC(=O)c1ccc(O)cc1)c1ccc(S(=O)(=O)N2CCCCC2)cc1	/	/	44	.	35
COc1ccc(N2CCN(C(=O)CCCOc3cc(=O)n(C)c4ccccc34)CC2)cc1	.	.	30.5	.	32.8
O=C(NCc1ccc2c(c1)OCO2)C1CCC(CNS(=O)(=O)c2cccc3nsnc23)CC1 (centres undefined)	.	.	34	.	38
O=C(Cc1ccc(-n2c(=O)[nH]c3ccsc3c2=O)cc1)N1CCN(c2ccc(Cl)cc2)CC1	.	.	30.9	.	28.6
CC(CN1c2ccccc2Sc2ccccc21)N(C)C (centres undefined)	.	.	.	.	/
Nc1nnn(CC(=O)N/N=C/c2ccccc2Cl)n1	.	/	.	.	/
CCc1nccn1S(=O)(=O)c1ccccc1[N+](=O)[O-]	/	/	.	.	/
Cc1ncc([N+](=O)[O-])n1CC(=O)Nc1ccc(F)c(Cl)c1	/	/	34.3	.	61.4	LYPLA2 ABPP=.
Cc1cccc(C)c1NC(=O)NC1(C(=O)N2CCCC2)CCCCC1	/	/	.	.	/
OC(COc1cccc2ccccc12)CN1CCN(c2cccc(Cl)c2)CC1 (centres undefined)	.	/	35.3	.	.
O=C(Nc1ccccc1)[C@@H]1CC=C[C@@H]2CCN(Cc3ccc(Cl)c(Cl)c3)C(=O)[C@@H]21	/	/	.	.	/
Cc1cc(NC(=O)c2ccc3c(c2)C(=O)N(C2CCCCC2)C3=O)no1	.	.	.	.	/
O=c1cc(C(F)(F)F)nc(SCc2cccnc2)[nH]1	/	/	.	.	/
O=C(Nc1ccc(N2CCN(C(=O)c3ccco3)CC2)cc1)c1ccccc1Br	/	/	33.7	.	29.6
O=C(CCCN1C(=O)c2cccc3cccc(c23)C1=O)N1CCN(c2ccc(F)cc2)CC1	.	.	54.3	.	49.7
O=C(NCC1CCN(c2ccc(S(=O)(=O)N3CCOCC3)cc2)CC1)c1ccc(Cl)cc1	.	.	81	.	76	LYPLA2 ABPP=59
Cc1sc2ncnc(OCC(=O)c3ccc(S(=O)(=O)N4CCCC4)cc3)c2c1C	.	.	28	.	.
Cc1ncc([N+](=O)[O-])n1CC(=O)Nc1ccc(OC(F)(F)Cl)cc1	/	/	.	.	/
CCn1nc(C)cc1C(=O)N1CCCC(C(=O)c2ccc(OC)cc2C)C1 (centres undefined)	/	/	.	.	/
